Test results reported in publication PMC7862700, “An all-to-all approach to the identification of sequence-specific readers for epigenetic DNA modifications on cytosine”.

Key:
Assay in all cases: DAPPL (digital affinity profiling via proximity ligation, sequencing); 10 mM Tris-HCl pH 7.5, 50 mM NaCl, 1 mM DTT, 4% glycerol, room temperature, 30 min; GST-TFs on glutathione beads, 16-mer random dsDNA library, 0.1% formaldehyde crosslink after washing; high values mean tight binding
Conditions in all cases: protein: recombinant; tags: N-terminal GST; dsDNA, one strand shown
FLI1 = target: T1, FLI1 (Homo sapiens, UniProt Q01543 1-452)
T1 sequence: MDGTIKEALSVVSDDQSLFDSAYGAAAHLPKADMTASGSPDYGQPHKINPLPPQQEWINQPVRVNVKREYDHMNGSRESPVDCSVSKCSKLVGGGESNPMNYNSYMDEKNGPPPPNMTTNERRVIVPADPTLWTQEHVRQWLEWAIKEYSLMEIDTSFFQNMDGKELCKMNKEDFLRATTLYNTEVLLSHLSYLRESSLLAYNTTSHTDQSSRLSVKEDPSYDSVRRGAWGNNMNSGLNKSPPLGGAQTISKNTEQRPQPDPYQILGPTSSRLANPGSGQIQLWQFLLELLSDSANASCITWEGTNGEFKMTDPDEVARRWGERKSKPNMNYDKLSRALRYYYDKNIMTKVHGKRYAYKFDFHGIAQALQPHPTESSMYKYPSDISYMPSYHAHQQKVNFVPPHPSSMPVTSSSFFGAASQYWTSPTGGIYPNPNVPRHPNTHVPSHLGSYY
In short: (§1)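 Pools were built from human transcription factors expressed in yeast as GST fusions, captured on glutathione beads and DNA-barcoded, along with a tag-only sample. Incubation with 200 nmole of a 16-mer random double-stranded DNA library lasted 30 min at room temperature in Tris/NaCl/DTT/glycerol buffer, and was followed by washing, 0.1% formaldehyde crosslinking, proximity ligation, PCR amplification and Illumina NextSeq500 sequencing. Binding signal is the quotient of each hexamer's read frequency for a factor and its frequency for the tag-only sample.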

ELK1 = target: T2, ELK1 (Homo sapiens, UniProt P19419 1-428)
T2 sequence: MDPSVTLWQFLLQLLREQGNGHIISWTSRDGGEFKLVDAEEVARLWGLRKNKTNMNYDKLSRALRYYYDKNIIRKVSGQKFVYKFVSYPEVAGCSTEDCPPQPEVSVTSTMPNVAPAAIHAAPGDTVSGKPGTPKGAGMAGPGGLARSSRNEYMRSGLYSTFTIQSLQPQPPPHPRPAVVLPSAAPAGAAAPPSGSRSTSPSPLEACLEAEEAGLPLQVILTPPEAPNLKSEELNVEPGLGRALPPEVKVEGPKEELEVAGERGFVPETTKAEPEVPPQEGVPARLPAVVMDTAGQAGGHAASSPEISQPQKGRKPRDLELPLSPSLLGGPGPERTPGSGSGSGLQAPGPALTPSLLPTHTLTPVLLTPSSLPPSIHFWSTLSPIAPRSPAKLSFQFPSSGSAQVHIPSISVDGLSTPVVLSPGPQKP
In short: as §1

GABPA = target: T3, GABPA (Homo sapiens, UniProt Q06546 1-454)
T3 sequence: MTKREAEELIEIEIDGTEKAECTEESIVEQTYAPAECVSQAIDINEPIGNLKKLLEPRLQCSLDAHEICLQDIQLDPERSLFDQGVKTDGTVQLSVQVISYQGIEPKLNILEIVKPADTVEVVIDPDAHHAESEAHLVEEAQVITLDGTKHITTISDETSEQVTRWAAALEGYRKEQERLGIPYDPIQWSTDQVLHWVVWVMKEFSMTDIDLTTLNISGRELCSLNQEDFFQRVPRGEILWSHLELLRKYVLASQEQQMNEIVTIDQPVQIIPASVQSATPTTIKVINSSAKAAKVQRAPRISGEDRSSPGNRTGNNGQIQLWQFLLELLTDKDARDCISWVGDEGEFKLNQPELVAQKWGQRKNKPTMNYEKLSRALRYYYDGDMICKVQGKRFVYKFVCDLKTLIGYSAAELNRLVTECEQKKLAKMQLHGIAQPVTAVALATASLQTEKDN
In short: as §1

ERG = target: T4, ERG (Homo sapiens, UniProt P11308 1-479)
T4 sequence: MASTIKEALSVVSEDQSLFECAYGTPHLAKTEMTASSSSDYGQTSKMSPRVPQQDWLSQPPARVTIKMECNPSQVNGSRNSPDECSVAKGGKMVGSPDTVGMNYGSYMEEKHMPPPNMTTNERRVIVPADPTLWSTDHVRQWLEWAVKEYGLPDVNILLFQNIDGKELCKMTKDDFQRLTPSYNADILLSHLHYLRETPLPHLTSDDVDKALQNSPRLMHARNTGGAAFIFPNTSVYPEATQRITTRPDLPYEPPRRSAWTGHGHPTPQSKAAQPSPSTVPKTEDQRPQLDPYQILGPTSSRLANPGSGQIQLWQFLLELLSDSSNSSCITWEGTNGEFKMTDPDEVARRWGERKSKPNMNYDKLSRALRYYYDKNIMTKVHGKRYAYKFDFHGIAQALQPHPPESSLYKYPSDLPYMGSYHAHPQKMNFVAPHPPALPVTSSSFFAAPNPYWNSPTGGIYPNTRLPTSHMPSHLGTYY
In short: as §1

ELF1 = ELF1 (Homo sapiens, UniProt P32519 1-619)
In short: as §1

EHF = target: T5, EHF (Homo sapiens, UniProt Q9NZC4 1-300)
T5 sequence: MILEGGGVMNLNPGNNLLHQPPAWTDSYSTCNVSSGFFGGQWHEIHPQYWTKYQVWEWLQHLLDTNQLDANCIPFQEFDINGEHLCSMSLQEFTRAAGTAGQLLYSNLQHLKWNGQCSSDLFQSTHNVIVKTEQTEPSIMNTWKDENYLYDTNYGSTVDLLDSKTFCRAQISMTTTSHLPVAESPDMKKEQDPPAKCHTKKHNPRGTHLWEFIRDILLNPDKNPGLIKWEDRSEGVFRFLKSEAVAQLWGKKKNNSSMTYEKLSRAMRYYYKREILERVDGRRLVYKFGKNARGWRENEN
In short: as §1

SPI1 = SPI1 (Homo sapiens, UniProt P17947 1-270)
In short: as §1

SPIB = SPIB (Homo sapiens, UniProt Q01892 1-262)
In short: as §1

ELK3 = target: T6, ELK3 (Homo sapiens, UniProt P41970 1-407)
T6 sequence: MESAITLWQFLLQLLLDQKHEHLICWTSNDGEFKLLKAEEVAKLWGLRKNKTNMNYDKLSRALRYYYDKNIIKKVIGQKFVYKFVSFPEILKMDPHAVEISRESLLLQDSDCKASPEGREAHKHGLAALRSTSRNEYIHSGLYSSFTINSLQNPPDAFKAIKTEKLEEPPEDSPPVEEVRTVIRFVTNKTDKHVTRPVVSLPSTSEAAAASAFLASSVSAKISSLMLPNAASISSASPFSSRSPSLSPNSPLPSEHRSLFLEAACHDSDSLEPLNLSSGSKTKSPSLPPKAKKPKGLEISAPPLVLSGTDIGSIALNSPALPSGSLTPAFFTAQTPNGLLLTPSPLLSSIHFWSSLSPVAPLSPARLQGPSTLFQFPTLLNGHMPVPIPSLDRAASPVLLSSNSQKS
In short: as §1

Chain of SPIB (Q01892 whole entry): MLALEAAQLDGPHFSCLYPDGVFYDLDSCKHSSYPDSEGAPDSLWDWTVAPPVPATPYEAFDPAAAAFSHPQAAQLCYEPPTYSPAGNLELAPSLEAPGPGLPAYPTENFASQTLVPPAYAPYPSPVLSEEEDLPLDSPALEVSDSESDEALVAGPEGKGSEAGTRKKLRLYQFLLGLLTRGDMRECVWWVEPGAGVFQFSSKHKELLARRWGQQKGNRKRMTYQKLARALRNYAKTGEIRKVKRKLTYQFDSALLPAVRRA
Chain of ELF1 (P32519 whole entry): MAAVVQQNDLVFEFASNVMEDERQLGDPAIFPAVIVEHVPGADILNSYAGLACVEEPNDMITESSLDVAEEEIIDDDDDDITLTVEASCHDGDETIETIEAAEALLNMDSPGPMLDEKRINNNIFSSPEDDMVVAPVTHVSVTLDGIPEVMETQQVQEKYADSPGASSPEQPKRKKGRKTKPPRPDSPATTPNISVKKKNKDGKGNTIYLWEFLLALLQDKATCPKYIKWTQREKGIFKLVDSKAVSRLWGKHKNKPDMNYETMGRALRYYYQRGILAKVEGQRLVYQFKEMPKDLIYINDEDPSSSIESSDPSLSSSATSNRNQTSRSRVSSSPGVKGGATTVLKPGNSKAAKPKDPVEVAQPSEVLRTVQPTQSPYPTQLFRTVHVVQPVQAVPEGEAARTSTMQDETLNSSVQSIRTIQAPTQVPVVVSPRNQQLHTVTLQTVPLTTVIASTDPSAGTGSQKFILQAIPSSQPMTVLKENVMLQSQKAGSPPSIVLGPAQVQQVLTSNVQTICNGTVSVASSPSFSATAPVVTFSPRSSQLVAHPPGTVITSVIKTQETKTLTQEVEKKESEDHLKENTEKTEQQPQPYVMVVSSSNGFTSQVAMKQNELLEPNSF

Row | Sequence | binding signal (FLI1) | binding signal (ELK1) | binding signal (GABPA) | binding signal (ERG) | binding signal (ELF1) | binding signal (EHF) | binding signal (SPI1) | binding signal (SPIB) | binding signal (ELK3)
1 | ACGCAC | 1.06 fold enrichment (6-mer frequency, TF over GST control) | 1.09 fold enrichment (6-mer frequency, TF over GST control) | 1.04 fold enrichment (6-mer frequency, TF over GST control) | 1.02 fold enrichment (6-mer frequency, TF over GST control) | 1.06 fold enrichment (6-mer frequency, TF over GST control) | 1.03 fold enrichment (6-mer frequency, TF over GST control) | 1.03 fold enrichment (6-mer frequency, TF over GST control) | 1.07 fold enrichment (6-mer frequency, TF over GST control) | 1.09 fold enrichment (6-mer frequency, TF over GST control)
2 | GCTGTT | 1.04 fold enrichment (6-mer frequency, TF over GST control) | 1.07 fold enrichment (6-mer frequency, TF over GST control) | 1.12 fold enrichment (6-mer frequency, TF over GST control) | 1.11 fold enrichment (6-mer frequency, TF over GST control) | 1.1 fold enrichment (6-mer frequency, TF over GST control) | 1.07 fold enrichment (6-mer frequency, TF over GST control) | 1.06 fold enrichment (6-mer frequency, TF over GST control) | 1.03 fold enrichment (6-mer frequency, TF over GST control) | 1.04 fold enrichment (6-mer frequency, TF over GST control)
3 | CTATAA | 1.26 fold enrichment (6-mer frequency, TF over GST control) | 1.22 fold enrichment (6-mer frequency, TF over GST control) | 1.18 fold enrichment (6-mer frequency, TF over GST control) | 1.2 fold enrichment (6-mer frequency, TF over GST control) | 1.27 fold enrichment (6-mer frequency, TF over GST control) | 1.12 fold enrichment (6-mer frequency, TF over GST control) | 1.25 fold enrichment (6-mer frequency, TF over GST control) | 1.35 fold enrichment (6-mer frequency, TF over GST control) | 1.25 fold enrichment (6-mer frequency, TF over GST control)
4 | CTTACG | 1.16 fold enrichment (6-mer frequency, TF over GST control) | 1.15 fold enrichment (6-mer frequency, TF over GST control) | 1.11 fold enrichment (6-mer frequency, TF over GST control) | 1.02 fold enrichment (6-mer frequency, TF over GST control) | 1.1 fold enrichment (6-mer frequency, TF over GST control) | 1.07 fold enrichment (6-mer frequency, TF over GST control) | 1.09 fold enrichment (6-mer frequency, TF over GST control) | 1.06 fold enrichment (6-mer frequency, TF over GST control) | 1.07 fold enrichment (6-mer frequency, TF over GST control)
5 | GCCCTC | 1.12 fold enrichment (6-mer frequency, TF over GST control) | 1.18 fold enrichment (6-mer frequency, TF over GST control) | 1.25 fold enrichment (6-mer frequency, TF over GST control) | 1.11 fold enrichment (6-mer frequency, TF over GST control) | 1.17 fold enrichment (6-mer frequency, TF over GST control) | 1.18 fold enrichment (6-mer frequency, TF over GST control) | 1.1 fold enrichment (6-mer frequency, TF over GST control) | 1.18 fold enrichment (6-mer frequency, TF over GST control) | 1.15 fold enrichment (6-mer frequency, TF over GST control)
6 | CTCAGA | 1.07 fold enrichment (6-mer frequency, TF over GST control) | 1.12 fold enrichment (6-mer frequency, TF over GST control) | 1.13 fold enrichment (6-mer frequency, TF over GST control) | 1.1 fold enrichment (6-mer frequency, TF over GST control) | 1.14 fold enrichment (6-mer frequency, TF over GST control) | 1.1 fold enrichment (6-mer frequency, TF over GST control) | 1.04 fold enrichment (6-mer frequency, TF over GST control) | 1.01 fold enrichment (6-mer frequency, TF over GST control) | 1.02 fold enrichment (6-mer frequency, TF over GST control)
7 | GGATGC | 1.11 fold enrichment (6-mer frequency, TF over GST control) | 1.06 fold enrichment (6-mer frequency, TF over GST control) | 1.1 fold enrichment (6-mer frequency, TF over GST control) | 1.16 fold enrichment (6-mer frequency, TF over GST control) | 1 fold enrichment (6-mer frequency, TF over GST control) | 1.24 fold enrichment (6-mer frequency, TF over GST control) | 1.11 fold enrichment (6-mer frequency, TF over GST control) | 1.28 fold enrichment (6-mer frequency, TF over GST control) | 1.23 fold enrichment (6-mer frequency, TF over GST control)
